Assay results published in paper PMC5540273 (PLoS ONE, 2017).
Like-named read-outs stand apart in the source and are kept apart here.

Tests used:
[1] = system: PKMYT1; details: concentration: 1 μM, replicates: in singlicate; n = 1
[2] = system: PKN1; details: concentration: 1 μM, replicates: in singlicate; n = 1
[3] = system: PKN2; details: concentration: 1 μM, replicates: in singlicate; n = 1
[4] = system: PLK1; details: n = 1
[5] = system: PLK2; details: concentration: 1 μM, replicates: in singlicate; n = 1
[6] = system: PLK3; details: concentration: 1 μM, replicates: in singlicate; n = 1
[7] = system: PLK4; details: concentration: 1 μM, replicates: in singlicate; n = 1
[8] = system: PRKCD; details: concentration: 1 μM, replicates: in singlicate; n = 1
[9] = system: PRKCE; details: concentration: 1 μM, replicates: in singlicate; n = 1
[10] = system: PRKCH; details: concentration: 1 μM, replicates: in singlicate; n = 1
[11] = system: PRKCI; details: concentration: 1 μM, replicates: in singlicate; n = 1
[12] = system: PRKCQ; details: concentration: 1 μM, replicates: in singlicate; n = 1
[13] = system: PRKD1; details: concentration: 1 μM, replicates: in singlicate; n = 1
[14] = system: PRKD2; details: concentration: 1 μM, replicates: in singlicate; n = 1
[15] = system: PRKD3; details: concentration: 1 μM, replicates: in singlicate; n = 1
[16] = system: PRKG1; details: concentration: 1 μM, replicates: in singlicate; n = 1
[17] = system: PRKG2; details: concentration: 1 μM, replicates: in singlicate; n = 1
[18] = system: T1, PRKR; details: concentration: 1 μM, replicates: in singlicate; n = 1
T1 construct: gene EIF2AK2

[19] = system: PRKX; details: concentration: 1 μM, replicates: in singlicate; n = 1
[20] = system: PRP4; details: concentration: 1 μM, replicates: in singlicate; n = 1
[21] = concentration: 1 μM, replicates: in singlicate
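Further: KINOMEscan kinase panel screen.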

## O=C(Nc1cccc(-c2nn3ncccc3c2-c2ccnc(Nc3cccc(C(F)(F)F)c3)n2)c1)c1c(F)cccc1F [GSK299495]
[1]
  %Inh: 9%
[2]
  %Inh: 0%
[3]
  %Inh: 0%
[4]; [21]
  %Inh: 0%
[5]
  %Inh: 0%
[6]
  %Inh: 2%
[7]
  %Inh: 0%
[8]
  %Inh: 0%
[9]
  %Inh: 14%
[10]
  %Inh: 16%
[11]
  %Inh: 19%
[12]
  %Inh: 49%
[13]
  %Inh: 16%
[14]
  %Inh: 0%
[15]
  %Inh: 14%
[16]
  %Inh: 0%
[17]
  %Inh: 0%
[18]
  %Inh: 0%
[19]
  %Inh: 0%
[20]
  %Inh: 71%

## CCc1nc(-c2cccc(C)c2)c(-c2ccnc(NCc3ccccc3)c2)s1
[1]
  %Inh: 5%
[2]
  %Inh: 14%
[3]
  %Inh: 0%
[4]; [21]
  %Inh: 0%
[5]
  %Inh: 7%
[6]
  %Inh: 6%
[7]
  %Inh: 0%
[8]
  %Inh: 16%
[9]
  %Inh: 0%
[10]
  %Inh: 0%
[11]
  %Inh: 0%
[12]
  %Inh: 31%
[13]
  %Inh: 0%
[14]
  %Inh: 13%
[15]
  %Inh: 0%
[16]
  %Inh: 0%
[17]
  %Inh: 0%
[18]
  %Inh: 0%
[19]
  %Inh: 0%
[20]
  %Inh: 6%

## O=C1Cc2cc(Nc3nc(NCc4cccc(S(=O)(=O)C(F)(F)F)c4)ncc3C(F)(F)F)ccc2N1
[1]
  %Inh: 17%
[2]
  %Inh: 0%
[3]
  %Inh: 0%
[4]; [21]
  %Inh: 0%
[5]
  %Inh: 5%
[6]
  %Inh: 1%
[7]
  %Inh: 4%
[8]
  %Inh: 17%
[9]
  %Inh: 23%
[10]
  %Inh: 0%
[11]
  %Inh: 0%
[12]
  %Inh: 4%
[13]
  %Inh: 16%
[14]
  %Inh: 0%
[15]
  %Inh: 26%
[16]
  %Inh: 0%
[17]
  %Inh: 1%
[18]
  %Inh: 0%
[19]
  %Inh: 0%
[20]
  %Inh: 10%

## Cc1ccc(C(=O)NCC(N)=O)cc1-n1c(C)cc(OCc2ccc(F)cc2F)c(Br)c1=O
[1]
  %Inh: 22%
[2]
  %Inh: 6%
[3]
  %Inh: 0%
[4]; [21]
  %Inh: 0%
[5]
  %Inh: 0%
[6]
  %Inh: 0%
[7]
  %Inh: 0%
[8]
  %Inh: 33%
[9]
  %Inh: 2%
[10]
  %Inh: 1%
[11]
  %Inh: 36%
[12]
  %Inh: 26%
[13]
  %Inh: 23%
[14]
  %Inh: 0%
[15]
  %Inh: 15%
[16]
  %Inh: 0%
[17]
  %Inh: 12%
[18]
  %Inh: 0%
[19]
  %Inh: 22%
[20]
  %Inh: 0%

## COc1ccc(Nc2nccc(N3CCC(NC(=O)Nc4cc(C)ccc4C)C3)n2)cc1 (centres unmarked) [GSK1379741]
[1]
  %Inh: 0%
[2]
  %Inh: 0%
[3]
  %Inh: 0%
[4]; [21]
  %Inh: 0%
[5]
  %Inh: 0%
[6]
  %Inh: 0%
[7]
  %Inh: 0%
[8]
  %Inh: 0%
[9]
  %Inh: 13%
[10]
  %Inh: 0%
[11]
  %Inh: 7%
[12]
  %Inh: 22%
[13]
  %Inh: 0%
[14]
  %Inh: 0%
[15]
  %Inh: 4%
[16]
  %Inh: 0%
[17]
  %Inh: 0%
[18]
  %Inh: 0%
[19]
  %Inh: 6%
[20]
  %Inh: 22%

## Fc1ccc(-c2nn3c(OCC(F)(F)F)cccc3c2-c2ccncc2)cc1 [GW514784]
[1]
  %Inh: 0%
[2]
  %Inh: 0%
[3]
  %Inh: 0%
[4]; [21]
  %Inh: 0%
[5]
  %Inh: 0%
[6]
  %Inh: 0%
[7]
  %Inh: 0%
[8]
  %Inh: 0%
[9]
  %Inh: 14%
[10]
  %Inh: 13%
[11]
  %Inh: 25%
[12]
  %Inh: 12%
[13]
  %Inh: 27%
[14]
  %Inh: 7%
[15]
  %Inh: 0%
[16]
  %Inh: 14%
[17]
  %Inh: 7%
[18]
  %Inh: 0%
[19]
  %Inh: 3%
[20]
  %Inh: 34%

## Fc1ccc(-c2ncn(CCCN3CCOCC3)c2-c2cccnc2)cc1 [SB-211743]
[1]
  %Inh: 0%
[2]
  %Inh: 0%
[3]
  %Inh: 13%
[4]; [21]
  %Inh: 0%
[5]
  %Inh: 0%
[6]
  %Inh: 15%
[7]
  %Inh: 0%
[8]
  %Inh: 6%
[9]
  %Inh: 0%
[10]
  %Inh: 0%
[11]
  %Inh: 23%
[12]
  %Inh: 0%
[13]
  %Inh: 0%
[14]
  %Inh: 6%
[15]
  %Inh: 0%
[16]
  %Inh: 35%
[17]
  %Inh: 0%
[18]
  %Inh: 0%
[19]
  %Inh: 0%
[20]
  %Inh: 0%

## COc1cc2c(cc1OC[C@@H](O)CO)ncc1c3ccc(C#N)cc3[nH]c21
[1]
  %Inh: 0%
[2]
  %Inh: 0%
[3]
  %Inh: 33%
[4]; [21]
  %Inh: 0%
[5]
  %Inh: 0%
[6]
  %Inh: 0%
[7]
  %Inh: 9%
[8]
  %Inh: 5%
[9]
  %Inh: 62%
[10]
  %Inh: 0%
[11]
  %Inh: 0%
[12]
  %Inh: 0%
[13]
  %Inh: 0%
[14]
  %Inh: 0%
[15]
  %Inh: 0%
[16]
  %Inh: 0%
[17]
  %Inh: 0%
[18]
  %Inh: 0%
[19]
  %Inh: 0%
[20]
  %Inh: 9%

## COc1cc2ncn(-c3cc(OCc4sccc4Cl)c(C(N)=O)s3)c2cc1OC [GSK448459]
[1]
  %Inh: 0%
[2]
  %Inh: 0%
[3]
  %Inh: 0%
[4]; 1 µM
  %Inh: 100%
[5]
  %Inh: 99.5%
[6]
  %Inh: 99.5%
[7]
  %Inh: 4%
[8]
  %Inh: 0%
[9]
  %Inh: 0%
[10]
  %Inh: 0%
[11]
  %Inh: 10%
[12]
  %Inh: 0%
[13]
  %Inh: 0%
[14]
  %Inh: 0%
[15]
  %Inh: 0%
[16]
  %Inh: 14%
[17]
  %Inh: 13%
[18]
  %Inh: 0%
[19]
  %Inh: 0%
[20]
  %Inh: 26%

## O=C(Nc1n[nH]c2cc(-c3cccc(F)c3)ccc12)C1CC1 [SB-735464]
[1]
  %Inh: 1%
[2]
  %Inh: 7%
[3]
  %Inh: 17%
[4]; [21]
  %Inh: 0%
[5]
  %Inh: 37%
[6]
  %Inh: 13%
[7]
  %Inh: 4%
[8]
  %Inh: 0%
[9]
  %Inh: 34%
[10]
  %Inh: 8%
[11]
  %Inh: 0%
[12]
  %Inh: 5%
[13]
  %Inh: 0%
[14]
  %Inh: 0%
[15]
  %Inh: 1%
[16]
  %Inh: 16%
[17]
  %Inh: 0%
[18]
  %Inh: 0%
[19]
  %Inh: 0%
[20]
  %Inh: 7%

## CN1c2ccc(NCc3ccc(F)cc3)cc2-c2c(cnn2C)S1(=O)=O
[1]
  %Inh: 0%
[2]
  %Inh: 0%
[3]
  %Inh: 0%
[4]; [21]
  %Inh: 2%
[5]
  %Inh: 0%
[6]
  %Inh: 0%
[7]
  %Inh: 0%
[8]
  %Inh: 0%
[9]
  %Inh: 23%
[10]
  %Inh: 0%
[11]
  %Inh: 29%
[12]
  %Inh: 12%
[13]
  %Inh: 13%
[14]
  %Inh: 1%
[15]
  %Inh: 0%
[16]
  %Inh: 0%
[17]
  %Inh: 7%
[18]
  %Inh: 0%
[19]
  %Inh: 0%
[20]
  %Inh: 33%

## c1ccc(-c2n[nH]cc2-c2ccnc3ccccc23)nc1 [GW271431]
[1]
  %Inh: 3%
[2]
  %Inh: 12%
[3]
  %Inh: 0%
[4]; [21]
  %Inh: 0%
[5]
  %Inh: 0%
[6]
  %Inh: 0%
[7]
  %Inh: 0%
[8]
  %Inh: 4%
[9]
  %Inh: 3%
[10]
  %Inh: 9%
[11]
  %Inh: 0%
[12]
  %Inh: 0%
[13]
  %Inh: 1%
[14]
  %Inh: 14%
[15]
  %Inh: 38%
[16]
  %Inh: 0%
[17]
  %Inh: 8%
[18]
  %Inh: 0%
[19]
  %Inh: 0%
[20]
  %Inh: 5%

## COc1ccc(Nc2nccc(N3CCC(NC(=O)Nc4cccc(C(C)=O)c4)C3)n2)cc1 (centres unmarked) [GSK1379731]
[1]
  %Inh: 0%
[2]
  %Inh: 3%
[3]
  %Inh: 0%
[4]; [21]
  %Inh: 7%
[5]
  %Inh: 0%
[6]
  %Inh: 0%
[7]
  %Inh: 0%
[8]
  %Inh: 0%
[9]
  %Inh: 0%
[10]
  %Inh: 0%
[11]
  %Inh: 18%
[12]
  %Inh: 18%
[13]
  %Inh: 0%
[14]
  %Inh: 11%
[15]
  %Inh: 7%
[16]
  %Inh: 0%
[17]
  %Inh: 0%
[18]
  %Inh: 0%
[19]
  %Inh: 24%
[20]
  %Inh: 0%
